Data published in PubChem BioAssay (Tox21).
Results filed as inconclusive are left out. A number with no mark means an inactive call. Calls come from the whole dose curve; as a rule, active = well fitted cell-killing curve with a large enough effect in the repeat runs; inconclusive = weak or mixed curves; inactive = flat fitted curve, though single readings scatter.

Assay: qHTS RealTime-Glo MT Cell Viability Assay in HepG2 cells - 16 hour (AID 1224885); note: nearly all actives have a fitted effect of over 50% in size
Conditions: RealTime-Glo luminescence; series mostly up to 76.8 µM; activity change, negative = cytotoxic: at the top concentration
Source text: U.S. Tox21 Program National Center for Advancing Translational Sciences [NCATS] NIH Chemical Genomics Center [NCGC] U.S. Environmental Protection Agency [EPA] National Institutes of Environmental Health Sciences [NIEHS] National Toxicology Program [NTP] U.S. Food and Drug Administration [FDA] Tox21 Assay Overview: Measure of cell viability is critical in the cell-base assay. Analysis of cell viability is necessary for the characterization of cell responses to cytotoxic drugs and environmental stress. A RealTime-Glo MT Cell Viability Assay to monitor cell viability in real time of continues cell culture during 40 hours of compound treatment was used to screen Tox21 10K library compounds in HepG2 cells. The RealTime-Glo MT Cell Viability Assay is a nonlytic, homogeneous, bioluminescent method to measure cell viability in real time using a simple, plate-based method. The assay involves adding NanoLuc luciferase and a cell-permeant prosubstrate to cells in culture. Viable cells reduce the proprietary prosubstrate to generate a substrate for NanoLuc luciferase. This substrate diffuses from cells into the surrounding culture medium, where it is rapidly used by the NanoLuc Enzyme to produce a luminescent signal. The signal correlates with the number of viable cells, making the assay well suited for cytotoxicity studies.
Tox21 Assay Protocol Summary: The mixture of HepG2 cell suspension and reagents were dispensed at 600cells/6 ul/well in 1536-well tissue culture treated black solid bottom plates using a Multidrop dispenser. After the assay plates were incubated at a 37 C/5% CO2 incubator for 5 hours, 23 nL of compounds dissolved in DMSO, positive and negative controls was transferred to the assay plate by a pintool work station. The plates were incubated at 37 C for 40 hours. The luminescence intensity were measured at 0h, 8h, 16h, 24h, 32h and 40h time points using ViewLux plate reader during compound treatment.
% is set by controls: 0 for no effect and ±100 for the full control effect.

SMILES	activity change, negative = cytotoxic
CC(=O)OCCc1ccccc1	4.65%
CC1=CC(=O)/C(=C(/C)O)C(=O)O1	3.95%
CC(=O)OC/C=C/c1ccccc1	1.12%
CC(C)(C)c1cc(CO)cc(C(C)(C)C)c1O	-4.5%
Oc1ccc(Sc2ccc(O)cc2)cc1	-4.74%
Oc1ccc2c(c1)OCO2	-0.287%
C=C(C)C(=O)OCCOc1ccccc1	0.663%
COCCCCCCCCOCCC[Si](C)(O[Si](C)(C)C)O[Si](C)(C)C	-14.7%
Oc1ccc(O)c2c(O)cccc12	-6.34%
CCC(=O)OC(C)(C)C1CC=C(C)CC1 (stereo not given)	1.32%
O=c1c2ccccc2nnn1CCl	0.0115%
CN1CCC(OC(c2ccccc2)c2ccccc2)CC1	-1.47% [at 35.3 µM]
Cc1ccc2c(ccc3ccccc32)c1	-3.9%
O=C(O)/C=C/c1cnc[nH]1	0.658%
O=S1(=O)c2cccc3cccc(c23)N1CCCN1CCN(c2ccc(F)cc2)CC1	-11.6% [at 35.3 µM]
CCCCCCCCCCCCC(=O)O	4.92%
Nc1ccc(C(=O)Nc2ccccc2N)cc1	-0.808% [at 35.3 µM]
CCCCOCCOCCOCCOCCO	-1.11%
COc1ccc(OC)c(OC)c1	2.83%
O=c1[nH]cnc2ccccc12	-0.589%

SMILES	activity change, negative = cytotoxic
N#CCc1cccc(C(F)(F)F)c1	0.417%
Cc1cccc(Oc2ccccc2)c1	-17.9%
CCCCCCCCCC(=O)OCC	5.55%
CN1CCC(=C2c3ccccc3CCc3sccc32)CC1	-16.5% [at 35.3 µM]
CCCCCCCCCCCCCCC1CO1 (stereo not given)	1.76%
CN(C)CC[C@@H](c1ccc(Br)cc1)c1ccccn1	-4.29% [at 35.3 µM]
CCCC(C)C	-0.665%
N#Cc1c(F)cccc1F	0.0793%
c1ccc(OCc2ccc(CCCN3CCOCC3)cc2)cc1	-8.94% [at 35.3 µM]
CCOc1ccc2[nH]cc(C(=O)NCc3ccccc3)c(=O)c2n1	-24.1%
SC1CCCC1	-0.484%
O=C(NS(=O)(=O)/C=C/c1cccs1)c1ccc(F)cc1Br	-4.6%
CC(C)(C)c1cc(CCC(=O)OCC(COC(=O)CCc2cc(C(C)(C)C)c(O)c(C(C)(C)C)c2)(COC(=O)CCc2cc(C(C)(C)C)c(O)c(C(C)(C)C)c2)COC(=O)CCc2cc(C(C)(C)C)c(O)c(C(C)(C)C)c2)cc(C(C)(C)C)c1O	-0.115% [at 35.3 µM]
Cc1cc(NC(=O)C(=O)O)cc(C)c1Oc1ccc(O)c2c1CCC2	-5.31%
CC(C)(C)C(=O)OCOP(=O)(COCCn1cnc2c(N)ncnc21)OCOC(=O)C(C)(C)C	-7.61% [at 35.3 µM]
Cc1ccc(C(=O)C(C)CN2CCCCC2)cc1 (stereo not given)	4.12% [at 35.3 µM]
Nc1nc(N)c2nc(CNc3ccc(C(=O)N[C@@H](CCC(=O)O)C(=O)O)cc3)cnc2n1	0.448%
C[C@@H](C1=C(CCN(C)C)Cc2ccccc21)c1ccccn1	-7.09% [at 35.3 µM]
O=C1CCCCCO1	-0.382%
O=C(O)Cn1c(C(=O)Nc2nc(-c3ccccc3Cl)cs2)cc2ccccc21	0.673% [at 35.3 µM]
